Source: PubChem
HepG2 viability: qHTS for Inhibitors of TGF-b: Cytotox Counterscreen. HepG2 CAGA-GFP viability, ATP luminescence, 18 h. Potency, µM (titrated, usually from 46.1 µM), for the others: at the top dose activity change, negative = cytotoxicity, actives largely listed as cytotoxic. 0.76% of 410,000 active. AID 588856, 2011; also: potency is read from the fitted curve at half-maximal effect
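HepG2 CAGA-GFP cells (1000/well, DMEM with 1% FBS) received compound, then TGF-beta at 500 pg/mL final, and were incubated 18 hours at 37 degrees C. Viability was read by CellTiter-Glo luminescence. Media-only wells were set as complete cell-killing and DMSO as no toxicity.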
IL-1B inflam inh: qHTS for Inhibitors of Inflammasome Signaling: IL-1-beta AlphaLISA Primary Screen | 4.7% of 360,000 active | activity change, % at 57.5 µM | THP-1 LPS/ATP IL-1B secretion, AlphaLISA, 16 h; stronger effect = lower value; in the data active = activity change below about -50%; inconclusive = mostly about -30% to -49%; also: % is scaled to controls: 0 for no effect and ±100 for the full control effect
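THP-1 cells pretreated 1 hr with compounds (up to 57.5 uM final), then stimulated with LPS (250 ng/mL final) plus ATP (1.25 mM final); secreted IL-1B measured by AlphaLISA after 16 hr, decreased signal indicating inhibition.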
TGFb SMAD3 inh: qHTS for Inhibitors of TGF-b; HepG2 CAGA-GFP TGF-b/SMAD3 reporter, GFP fluorescence, 18 h; TGF-beta stimulated, 500 pg/mL final; Potency, µM (titrated, usually from 46.1 µM), for the others: at the top dose activity, negative = inhibition, hits mostly inhibitors; 1.2% of 410,000 active; also: potency is read from the fitted curve at half-maximal effect; % is scaled to controls: 0 for no effect and ±100 for the full control effect; nearly all actives have a fitted effect of over 65% in size
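TGF-beta reporter screen: HEPG2 CAGA-GFP, 1% FBS, 500 pg/mL TGF-beta final, 18 h; per-cell GFP summed per well; curves fitted and categorized by class.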
TDP1 block: qHTS Assay for Inhibitors of Tyrosyl-DNA Phosphodiesterase (TDP1); Potency, µM (titrated, usually from 130 µM), for inactives: top-dose activity change, negative = inhibition, usual class: inhibitors; 0.28% of 350,000 active; recombinant TDP1, AlphaScreen DNA substrate cleavage; also: potency is read from the fitted curve at half-maximal effect; % is scaled to controls: 0 for no effect and ±100 for the full control effect; nearly all actives have a fitted effect of over 40% in size
Target sequence (Q9NUW8 whole entry, looked up): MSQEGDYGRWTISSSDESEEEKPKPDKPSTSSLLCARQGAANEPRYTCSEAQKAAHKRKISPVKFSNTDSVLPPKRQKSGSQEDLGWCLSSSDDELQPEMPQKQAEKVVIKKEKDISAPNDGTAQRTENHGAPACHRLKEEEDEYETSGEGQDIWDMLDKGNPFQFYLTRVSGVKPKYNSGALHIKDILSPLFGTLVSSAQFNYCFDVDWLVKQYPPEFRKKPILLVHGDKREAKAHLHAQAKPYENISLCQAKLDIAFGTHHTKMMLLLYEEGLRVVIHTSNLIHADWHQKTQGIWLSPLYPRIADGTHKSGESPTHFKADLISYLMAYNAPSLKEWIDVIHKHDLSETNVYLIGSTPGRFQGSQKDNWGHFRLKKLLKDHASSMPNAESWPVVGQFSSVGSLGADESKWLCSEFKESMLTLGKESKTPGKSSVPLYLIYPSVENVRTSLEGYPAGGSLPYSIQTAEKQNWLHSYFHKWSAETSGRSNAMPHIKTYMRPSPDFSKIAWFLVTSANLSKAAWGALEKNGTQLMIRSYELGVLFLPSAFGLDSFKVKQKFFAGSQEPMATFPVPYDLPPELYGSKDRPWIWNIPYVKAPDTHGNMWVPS
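Enzyme-compound mixtures sat 15 min at room temperature, followed by a 5 min reaction with 15 nM final substrate and 10 min with AlphaScreen beads. Recombinant human Tdp1 was used at 1 nM final.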
DT40 TDP1 no CPT: qHTS for Inhibitors of human tyrosyl-DNA phosphodiesterase 1 (TDP1): qHTS in cells in absence of CPT. DT40 Tdp1-/- hTDP1 cells, no CPT, ATP luminescence, 48 h. Potency, µM (titrated, usually from 46.2 µM), for inactives: top-dose activity change, negative = growth inhibition, most hits filed as inhibitors. 15% of 420,000 active. AID 686978, 2013; also: potency is read from the fitted curve at half-maximal effect; % is scaled to controls: 0 for no effect and ±100 for the full control effect; nearly all actives have a fitted effect of over 55% in size
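Cells were dispensed at 400 per well, compounds added by pin tool, plates incubated ≥48 hr at 37 °C, then CellTiter-Glo added for 30 min at room temperature before luminescence reading. Line: DT40 Tdp1-/- complemented with hTDP1; camptothecin omitted.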
DT40 TDP1 CPT: qHTS for Inhibitors of human tyrosyl-DNA phosphodiesterase 1 (TDP1): qHTS in cells in presence of CPT; AID 686979, 2013; chicken DT40 Tdp1-/-;hTDP1 cells + 20 nM CPT, ATP luminescence, 48 h; Potency, µM (titrated, usually from 46.2 µM), without a hit: at the highest dose activity change, negative = growth inhibition, most hits filed as inhibitors; 12% of 420,000 active; also: potency is read from the fitted curve at half-maximal effect; % is scaled to controls: 0 for no effect and ±100 for the full control effect; nearly all actives have a fitted effect of over 55% in size
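Chicken DT40 Tdp1-/- cells stably complemented with human TDP1 were seeded at 400 cells/well in medium containing 20 nM camptothecin, exposed to pin-transferred compounds, and grown at 37 °C for at least 48 hr. Viability was read as ATP luminescence.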
* marks the source's active call; other numbers are inactive results; i = inactive; ? = inconclusive; nt = not tested or not shown; [ ] = dose if it differs, or a comment. Rows were chosen to be rich in hits. Some 19% of all compounds tested hit in one or more screens of this group. Unless noted, calls follow the shape of the dose curve; as a rule, active = well fitted curve in the direction sought with a large enough effect; inconclusive = small, poorly fitted or top-dose-only effect, or another doubt; inactive = no such curve, though single readings can be large; an effect the other way counts as inactive or inconclusive.

SMILES | HepG2 viability | IL-1B inflam inh | TGFb SMAD3 inh | TDP1 block | DT40 TDP1 no CPT | DT40 TDP1 CPT
C=CCOC(=O)N[C@H](/C(C(=O)OC)=C(\C)NCc1ccccc1)c1cccc(C(F)(F)F)c1 | nt | nt | nt | 8.7% | nt | nt
O=C(Nc1ccccc1)c1cc(C2CCCCN2C(=O)c2cccs2)on1 (stereo unspecified) | -15.6% | -10.2 | 1.9% | nt | 18.4µM* | ?
CC(C)CCN1C(=O)c2ccccc2CC1(C)C(=O)NC1CCCCC1 (stereo unspecified) | 0.5% | nt | nt | 3.9% | ? | ?
COc1ccc(CCN2C(=O)CSC2c2cccc([N+](=O)[O-])c2)cc1OC (stereo unspecified) | -3.3% | -1.2 | -1.8% | nt | ? | ?
CCc1ccccc1NC(=O)c1cc(S(=O)(=O)NCCc2ccc(OC)c(OC)c2)ccc1F | -0.1% | nt | ? | 5.2% | 16.4µM* | 20.6µM*
CC(C)Cn1c(=O)c2sccc2n2c(CCCC(=O)NC3CCCCC3)nnc12 | -3.1% | nt | -0.2% | 7.7% | ? | ?
COc1cc2ccccc2cc1C(=O)N1CCc2ccccc21 | -21.7% | 0.6 | -24.1% | -4.8% | 14.6µM* | 16.4µM*
Cc1cccc(NS(=O)(=O)c2ccc(-n3cccn3)cc2)c1C | 0.1% | -6.7 | 4.3% | 0.5% | 7.31µM* | 13µM*
Cc1csc2nc(CSc3ccc(Cl)cc3)cn12 | -17.7% | -90.9* | -16.0% | 4.6% | 23.1µM* | ?
CC(=O)c1c(C(C)=O)c(C)n(-c2ccc(O)cc2)c1C | 8.6% | 12.8 | 10.5% | -1.0% | -12.0% | -15.1%
CCC(=O)c1ccc(OCC(O)CNCc2ccc(F)cc2)cc1 (stereo unspecified) | -39.5% | -11.5 | -12.8% | -2.7% | -35.0% | -9.9%
Cc1cc(C)c[n+](CC(=O)c2ccc(NC(=O)c3ccccc3)cc2)c1 | -47.5% | 0.0 | -21.6% | -5.1% | ? | ?
CC(OC(=O)C1=COCCO1)C(=O)Nc1ccc(Oc2ccccc2)cc1 (stereo unspecified) | -9.5% | -13.9 | -6.9% | 3.8% | ? | 13µM*
COc1ccc(CCNC2=C(Cl)C(=O)N(CCc3ccc(OC)c(OC)c3)C2=O)cc1OC | -22.6% | 26.9 | -9.9% | -0.9% | 10.3µM* | 14.6µM*
CCOc1ccc(NC(=O)c2sc(N3CCOCC3)nc2-c2ccccc2)cc1 | 5.3% | -9.4 | -15.4% | -0.6% | 23.1µM* | ?
O=c1oc2ccc3ccccc3c2cc1-c1nnc(Nc2cccc(C(F)(F)F)c2)s1 | 0.2% | nt | 5.1% | -2.2%[12.3 µM] | -4.2% | -14.0%
Cc1ccnc(NC(=O)c2cc3ccccc3o2)c1 | -44.2% | ? | 0.3% | 0.1% | -5.7% | -14.3%
Cc1cc(C)c2c(c1)c1nnc(SCCN3CCCCC3)nc1n2C | -7.1% | -72.4* | -13.0% | nt | 20.6µM* | ?
CC(C)=CCOc1ccc(/C=C/C(=O)c2ccc(OCC=C(C)C)cc2OCC(=O)O)cc1 | nt | nt | nt | 3.1% | 1.9% | 0.8%
CCCCOC(=O)c1ccc(NC(=S)NC(=O)c2c(Cl)cnn2CC)cc1 | -42.0% | 76.8 | -0.2% | 1.5% | ? | ?
Cc1ncc(CO)c(/C=N/Nc2ccc(C(F)(F)F)cn2)c1O | -16.1% | 62.7 | 0.0% | 9.3% | 3.66µM* | 4.11µM*
CCc1cccc(C)c1NC(=O)c1cc2ccccc2o1 | -24.4% | nt | ? | 3.1%[12.3 µM] | 16.4µM* | 18.4µM*
Cc1ncc2c(c1CNS(=O)(=O)N(C)C)CCN(C(=O)/C=C/c1ccccc1Cl)C2 | nt | nt | nt | nt | ? | 6.0%[9.04 µM]
CCOC(=O)c1c(NC(=O)c2ccc(Cl)s2)sc(C)c1C | -2.1% | -11.2 | -0.6% | 1.0% | -0.7% | 5.8%
Cc1ccc(-c2csc(NC(=O)C3=COCCO3)n2)cc1 | -20.4% | -0.9 | -20.3% | -1.1% | ? | ?
SMILES | HepG2 viability | IL-1B inflam inh | TGFb SMAD3 inh | TDP1 block | DT40 TDP1 no CPT | DT40 TDP1 CPT
CCCOP(=O)(c1ccc(N(C)C)cc1)C(Nc1ccccc1)c1ccc(N(C)C)cc1 (stereo unspecified) | -0.8% | 6.4 | ? | 5.6% | 2.31µM* | 8.2µM*
Cc1cccc[n+]1C1C(c2ccccc2)C(C#N)=C(C(=C=[N-])C#N)NC1(O)C1CC1 (stereo unspecified) | -13.5% | -16.3 | -5.6% | 0.0% | ? | 23.1µM*
Clc1cccc(Cc2c(-c3ccco3)nc3ccc(Cl)cn23)c1 | -113.1% | -58.6* | 17.8µM* | nt | 23.1µM* | 20.6µM*
CC(C)N(C1=N/C(=C\c2ccco2)C(=O)N1c1ccccc1)C(C)C | -13.2% | 14.1 | 0.7% | 1.9% | ? | 13µM*
CCCSCCCNC(=O)c1ccc2c(c1)sc1nc(-c3ccc(OCC)cc3)cn12 | 1.7% | nt | -3.3% | 5.2% | ? | ?
COc1ccc(N(CCCN2C(=O)c3cccc4cccc(c34)C2=O)C(=O)c2cccc(OC)c2)cc1 | -2.1% | -10.9 | -18.3% | 0.0% | 10.3µM* | 13µM*
Cc1cccc(NC(=O)CSCC(=O)Nc2ccccc2N2CCCCC2)c1 | 7.0% | -13.2 | ? | nt | ? | -27.9%
COc1ccc(S(=O)(=O)N2CCCCC2)cc1NC(=O)c1c(F)cccc1Cl | -13.0% | -22.0 | 22.1% | -0.6% | 16.4µM* | ?
CCOC(=O)c1cnc(-n2nc(C)cc2C)nc1NC(C)c1ccccc1 (stereo unspecified) | -8.3% | -8.6 | -3.5% | 10.3%[56.1 µM] | 4.61µM* | 4.61µM*
CC(C)c1ccc2oc(-c3ccc(Cl)c(NC(=O)Cc4ccccc4)c3)nc2c1 | -16.6% | nt | -16.0% | nt | -1.3% | -26.0%
Cc1cc(C)nc(N2CCC(C(=O)NC3CCCc4ccccc43)CC2)n1 (stereo unspecified) | -0.3% | 0.0 | 2.7% | 5.1% | -7.2% | -9.8%
COc1ccc(-c2c(C)nc3c(-c4ccccn4)cnn3c2N)cc1 | -36.7% | -28.2 | 11.2µM* | nt | 18.4µM* | ?
O=C(Cc1ccccc1)NC1CC(=O)N(c2ccccc2)C1 (stereo unspecified) | -12.5% | nt | -6.0% | 0.0% | 6.0% | 13.7%
CCOc1ccc(N=C2SC(C(=O)Nc3ccccc3C#N)C(N)=C2C(=O)Nc2ccc(Cl)cc2)cc1 (stereo unspecified) | -41.3% | 0.0 | ? | 11.0% | 3.8% | 2.1%
COc1cc(-c2noc(-c3ccc(N4CCN(C)CC4)c([N+](=O)[O-])c3)n2)cc(OC)c1OC | 1.5% | nt | -0.5% | 2.9% | 3.26µM* | 3.26µM*
COc1ccc2c(c1)CC(NC(=O)Nc1ccc(Br)c(C)c1)CO2 (stereo unspecified) | 1.8% | nt | 3.0% | 0.0% | -13.3% | -16.5%
Cc1ccccc1CS(=O)(=O)c1snnc1C | -2.8% | -23.0 | -12.6% | -3.9% | 23.1% | -23.0%
